BRCA1 expr up = increases BRCA1 expression; MCF7-BRCA1-FFLuc reporter, luminescence, 48 h; response scale: scaled: vehicle 0%, 10 µM genistein 100%; Potency, µM (doses to about 46.1 µM), usual class: activators; hit rate 1.1% among 380,000; note: nearly all actives have a fitted effect of over 80% in size
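Reporter cells (MCF7, BRCA1 promoter-firefly luciferase) received library compounds across a concentration series for 48 h. End-point luminescence was measured and concentration-effect curves derived after normalization.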
Apoferritin bind = candidate novel general anesthetic via apoferritin binding; apoferritin/1-aminoanthracene competitive binding, fluorescence; Potency, µM (top dose mostly 77.5 µM), hits mostly inhibitors; hit rate 0.074% among 350,000; note: nearly all actives have a fitted effect of over 20% in size
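Apoferritin-based anesthetic binding model; compound displacement of fluorescent 1-AMA measured as endpoint fluorescence after 10 minutes at room temperature, scaled to free-ligand and complex controls.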
PKM2 activator = increases activity of human pyruvate kinase M2; P14618; purified PKM2, Kinase-Glo ATP luminescence, activation; response scale: 0% is enzyme alone, no compound; Potency, µM (series often up to 57.5 µM), usual class: activators; hit rate 0.34% among 260,000; AID 1631; note: nearly all actives have a fitted effect of over 55% in size
Target sequence (P14618 whole entry, looked up): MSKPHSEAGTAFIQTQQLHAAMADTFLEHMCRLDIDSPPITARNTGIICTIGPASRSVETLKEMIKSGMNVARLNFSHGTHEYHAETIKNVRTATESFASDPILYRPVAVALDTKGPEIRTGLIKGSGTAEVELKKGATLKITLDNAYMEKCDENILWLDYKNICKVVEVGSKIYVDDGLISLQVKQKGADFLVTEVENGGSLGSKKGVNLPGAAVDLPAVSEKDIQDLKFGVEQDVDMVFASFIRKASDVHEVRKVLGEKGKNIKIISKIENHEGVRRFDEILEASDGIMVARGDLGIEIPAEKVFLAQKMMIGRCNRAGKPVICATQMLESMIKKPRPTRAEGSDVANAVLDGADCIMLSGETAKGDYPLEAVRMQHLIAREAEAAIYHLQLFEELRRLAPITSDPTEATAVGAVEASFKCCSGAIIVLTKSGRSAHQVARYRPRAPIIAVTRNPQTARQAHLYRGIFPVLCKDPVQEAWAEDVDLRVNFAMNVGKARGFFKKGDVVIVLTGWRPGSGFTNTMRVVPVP
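Purified hPK-M2 (>95%) run at intermediate activity with 0.1 mM ADP and 0.5 mM PEP in 50 mM imidazole pH 7.2, KCl, MgCl2; 1 h room temperature. ATP formed read by Kinase-Glo luminescence; normalized to uninhibited and no-enzyme controls.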
IL-2 act = activates IL-2 in a cell-based reporter assay. IL-2 activation reporter assay, cell-based qHTS; stimulated with anti-CD3/CD4/CD28 beads; in transgenic mouse T cells. activation, % (series mostly up to about 46 µM). hit rate 0.065% among 360,000. AID 652025; in the data active = activation above about 50%; inconclusive = mostly about 30% to 49%
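Readout is EGFP and DsRed signal by fluorescent plate cytometry after 18 h at 37 degrees C. Transgenic mouse T cells (750/well) received compound for 60 min before bead stimulation (anti-CD3, anti-CD4, anti-CD28); memory T cells served as non-tolerant control.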
Integrin act MD = integrin-mediated muscular dystrophy alleviation activation. alpha7betagal myoblasts, beta-gal FDG fluorescence, 48 h. Potency, µM (highest dose often 38.3 µM), hits mostly activators. hit rate 0.064% among 350,000; note: nearly all actives have a fitted effect of over 60% in size
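alpha7betagal+/- myoblasts (passage 13, 250/well) treated 48 h at 37C with compounds at 1:260 dilution of DMSO stock. Lysed, then beta-galactosidase activity read as FDG fluorescence (ex 480/em 540) after 30 min, with pre-read for autofluorescence.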
HeLa tox = HeLa cytotoxicity, CellTiter-Glo readout | shares compounds with PKM2 activator | HeLa viability, CellTiter-Glo ATP luminescence, 24 h | activity change, negative = cytotoxicity, % at 57.5 µM | 230 tested, under 10 active
Hits are given with their value; - = inactive; ? = inconclusive; . = not tested or not shown. The list is not random: actives were taken first. Their share in the collection is about 1.3%. Unless noted, calls come from the whole dose curve; as a rule, active = well fitted curve in the direction sought with a large enough effect; inconclusive = small, poorly fitted or top-dose-only effect, or another doubt; inactive = no such curve, though single readings can be large; an effect the other way counts as inactive or inconclusive.

SMILES	BRCA1 expr up	Apoferritin bind	PKM2 activator	IL-2 act	Integrin act MD	HeLa tox
CC(=O)Nc1cc2c(s1)c1cnn(Cc3ccccc3F)c(=O)c1n2C	.	.	.	.	.	-
CCCCCCCC[n+]1cccc(C(=O)N(CC)CC)c1	-	-	-	-	-	.
COc1ccc(OCC(=O)NCCS(=O)(=O)N2CCN(c3cccc(Cl)c3)CC2)cc1	.	-	.	.	.	.
Cc1cc(C(=O)OCC(=O)N2CCOCC2)c2ccccc2n1	-	-	3.5µM	-	-	-
O=C(c1cc(-c2ccc(Cl)cc2)on1)N1CCCC1	?	-	-	-	-	.
Cc1oc(=O)c(NC(=O)c2ccc(Cl)cc2)cc1C(=O)c1ccccc1	-	-	6.3µM	-	-	-
CCC(=O)CC	.	-	.	.	.	.
C=C1C=C(C)n2ncc(C(=O)Nc3ccc(F)cc3F)c2N1	-	.	.	.	.	.
O=C(CSc1nccn1Cc1ccco1)Nc1ccc(OC(F)(F)F)cc1	.	-	.	.	.	.
Cn1c(N)c(C(=O)CSc2ccc3c(c2)OCCO3)c(=O)n(C)c1=O	-	-	3.5µM	-	-	-
CNc1ccc(C=O)cc1Br	-	.	.	.	.	.
Cn1c2cc(C=O)sc2c2cnn(Cc3ccccc3F)c(=O)c21	.	.	.	.	.	-
COc1cc2c(s1)c1cnn(Cc3ccccc3F)c(=O)c1n2C	.	.	.	.	.	-
O=C(CN1C(=O)N/C(=C\c2cccn2-c2cccc(C(=O)O)c2)C1=O)Nc1ccccc1F	.	.	.	.	.	-
CC(C)Sc1nc2c([nH]1)c(=N)ncn2Cc1ccccc1	-	-	14µM	-	?	-
COc1cc2cc(C#N)c(SCC(=O)Nc3cc(C)on3)nc2cc1OC	-	-	0.22µM	-	-	-
Cc1cc2c(s1)c1cnn(Cc3ccccc3)c(=O)c1n2C	.	.	.	.	.	-
Cc1cc2c(s1)c1cnn(Cc3ccc(S(C)(=O)=O)cc3)c(=O)c1n2C	.	.	.	.	.	-
COc1cc2c(C(=O)NCc3ccc(C)o3)cn(CC(C)C)c(=O)c2cc1OC	-	-	14µM	-	-	-
Cc1ccc(OCc2ccccc2C)c([N+](=O)[O-])n1	-	?	-	-	-	.
CN(C)c1ccc(-c2c(C3C4C=CCCC4(C)C(=O)N3Cc3ccccc3)ccc3ccccc23)cc1 (stereo not given)	.	-	.	.	.	.
CSc1cc2c(s1)c1cnn(Cc3ccccc3F)c(=O)c1n2C	.	.	.	.	.	-
O=C(COC(=O)c1ccccc1Oc1ccccc1)Nc1ccc(Br)cc1	-	.	.	.	.	.
CC1=C(C(=O)OCC2CCCCC2)C(c2ccc(Cl)cc2Cl)CC(=O)N1 (stereo not given)	-	-	.	.	.	.
COc1cc(C2Nc3ccccc3C(=O)N2Cc2ccco2)cc(OC)c1OC (stereo not given)	-	.	.	.	.	.
SMILES	BRCA1 expr up	Apoferritin bind	PKM2 activator	IL-2 act	Integrin act MD	HeLa tox
O=[N+]([O-])c1ccc(OCCCOc2cccc3cccnc23)cc1	-	-	-	-	-	.
Cc1cc(Cl)cc2c(N=Nc3ccccc3C(=O)O)c(O)[nH]c12	-	-	.	-	-	.
Cn1c2cc(CO)sc2c2cnn(Cc3ccccc3F)c(=O)c21	.	.	.	.	.	-
Cc1ccn2c(Nc3ccc4c(c3)OCO4)c(-c3ccco3)nc2c1	.	-	.	.	.	.
Cc1ccc(C(=O)/C=C/c2c[nH]c3ccccc23)cc1	?	-	?	-	-	.
N=C(N)SCc1cccc2c(=O)cc(-c3ccccc3)oc12	-	.	.	.	.	.
CCc1cc2c(s1)c1cnn(Cc3ccccc3F)c(=O)c1n2C	.	.	.	.	.	?
O=C(CC(=O)Nc1ccc(Cl)cc1Cl)Nc1ccc(Cl)cc1Cl	-	-	.	-	-	.
Cc1ccc(Cn2ncc3c4sc(C)cc4n(C)c3c2=O)cc1	.	.	.	.	.	-
Cn1c(/C(C#N)=C(\O)CN2CCN(Cc3ccccc3)CC2)nc2ccccc21	-	-	-	-	-	.
CN(C)CCN(C(=O)c1ccc(Br)s1)c1nc2cc3c(cc2s1)OCCO3	-	-	-	-	-	.

Compound activity deposited in PubChem BioAssay by National Center for Advancing Translational Sciences (NCATS).
